Data reported in PubChem BioAssay (NCATS).
Records with an inconclusive call do not appear. Calls of active or inactive are those of the source. Calls follow the shape of the dose curve; as a rule, active = well fitted cell-killing curve with a large enough effect; inconclusive = small, poorly fitted or top-dose-only effect; inactive = no such curve, though single readings can be large or run the other way.
% is scaled to controls: 0 for no effect and ±100 for the full control effect; potency is read from the fitted curve at half-maximal effect.

Test: qHTS of pediatric cancer cell lines to identify multiple opportunities for drug repurposing: Confirmatory screen for DAOY cells (AID 1347114); also: nearly all actives have a fitted effect of over 65% in size
Details: DAOY medulloblastoma cells viability, cytotoxicity qHTS; series mostly up to 45.9 µM; activity change, negative = cytotoxic: at the top concentration
From the text: Drug repurposing or repositioning has been offered as a strategy for drug development in oncology programs. This approach has special potential for childhood cancers and other rare or orphan diseases, where the expected return on new drug development has been a disincentive to pharmaceuticals.
In this project we exploit the poly-pharmacology of drugs to discover new indications via phenotypic screening of a panel of 19 well-characterized cell lines derived from solid tumors seen in children and adolescents. The goal is to identify approved drugs with previously unrecognized anticancer properties that has the potential to reveal new mechanisms and biological processes involved in carcinogenesis or drug resistance. We employed a titration-based paradigm (quantitative high-throughput screening or qHTS), where all compounds were tested at multiple concentrations for their effect on cell viability. Concentration-response curves (CRCs) were derived directly from the primary screen, and both potency and efficacy values were used to identify compounds with robust bioactivity profiles. We screened the NIH Chemical Genomics Center (NCGC) Pharmaceutical Collection (NPC) and Mechanism Interrogation Plate (MIPE) small molecule collections of approved and investigational compounds against these cell lines; and measured metabolically active cells after 48 hours of compound treatment as a proxy for cell viability.
Assay Submitter: Nathalia J. Martinez, National Center for Advancing Translational Sciences, National Institutes of Health, Rockville, MD, USA; email: natalia.martinez@nih.gov
[1] Shen, M et al. Quantitative high-throughput phenotypic screening of pediatric cancer cell lines identifies multiple opportunities for drug repurposing. Oncotarget 2017 Dec 19;9(4):4758-4772. PMID 29435139.
The cells were obtained from University of North Carolina (UNC), Pediatric Preclinical Testing Program (PPT), and Coriell Institute (CI).
qHTS cell viability assay:
Cells were assayed in growth media at a density of 500-1,000 cells/well. Five microliters of cells were dispensed into 1,536-well, white, solid-bottom, TC-treated plates (Greiner Bio One) using a multidrop dispenser and incubated at 37 degrees C, 5% CO2, under a humidified atmosphere for 5 hours. Twenty-three nanoliters of compounds and controls (neutral control DMSO or positive control bortezomib at final concentration of 2.3 µM) were subsequently transferred by Kalypsys pintool. For primary screens, the MIPE collection was tested at 11-point dilutions (final concentrations range from 0.78 nM to 46 µM) and the NPC collection at 8-point dilutions (final concentrations range from 0.59 nM to 46 µM). Compounds tested in follow-up screens were assayed at 11-point dilutions. Cells were incubated for 48 hours, followed by addition of 3 uL of CellTiter-Glo (Promega). After a 15 min incubation at room temperature, samples were analyzed for luminescence intensity using a ViewLux High-throughput CCD imager equipped with clear filters.
For `CN(Cc1cnc2nc(N)nc(N)c2n1)c1ccc(C(=O)N[C@@H](CCC(=O)O)C(=O)O)cc1`, the Potency was 0.117 µM (active).
For `CC(C)Cc1ccc(C(C)C(=O)O)cc1` (stereo not drawn), the Potency was 3.69 µM (active).
With `CCC1(c2ccccc2)C(=O)NCNC1=O` the “activity change, negative = cytotoxic” value was 9.3% (inactive).
For `COc1cc2c(c(OC)c1OC)-c1ccc(OC)c(=O)cc1[C@@H](NC(C)=O)CC2`, the Potency was 0.02 µM (active).
With `CC(CCc1ccc(O)cc1)NCCc1ccc(O)c(O)c1` (stereo not drawn) the “activity change, negative = cytotoxic” value was -8.33% (inactive).
In the case of `NC12CC3CC(CC(C3)C1)C2`, the “activity change, negative = cytotoxic” value is reported as -3.35% (inactive).
In the case of `CCCCc1oc2ccccc2c1C(=O)c1cc(I)c(OCCN(CC)CC)c(I)c1`, the Potency is reported as 31.6 µM (active).
With `Clc1ccc2nsnc2c1NC1=NCCN1` the “activity change, negative = cytotoxic” value was 7.51% (inactive).
With `O=C(c1ccc(OCCN2CCCCC2)cc1)c1c(-c2ccc(O)cc2)sc2cc(O)ccc12` the Potency was 32.9 µM (active).
For `COC(=O)Nc1nc2ccc(C(=O)c3cccs3)cc2[nH]1`, the Potency was 0.131 µM (active).
In the case of `CN(C)CCCN1c2ccccc2CCc2ccc(Cl)cc21`, the Potency is reported as 20.8 µM (active).
For `CC(C)C(=O)Nc1ccc([N+](=O)[O-])c(C(F)(F)F)c1`, the Potency was 16.5 µM (active).
In the case of `CC(C)NCC(O)c1ccc(O)c(O)c1` (stereo not drawn), the “activity change, negative = cytotoxic” value is reported as -4.75% (inactive).
In the case of `CC[C@@]1(O)C(=O)OCc2c1cc1n(c2=O)Cc2cc3c(CN(C)C)c(O)ccc3nc2-1`, the Potency is reported as 5.22 µM (active).
In the case of `O=C(Nc1ccc([N+](=O)[O-])cc1Cl)c1cc(Cl)ccc1O`, the Potency is reported as 1.02 µM (active).
For `NC(=O)NO`, the “activity change, negative = cytotoxic” value was -5.46% (inactive).
For `O=C1c2c(O)ccc(O)c2C(=O)c2c(NCCNCCO)ccc(NCCNCCO)c21`, the Potency was 7.37 µM (active).
For `CN1CCN(CCCN2c3ccccc3Sc3ccc(Cl)cc32)CC1`, the Potency was 20.8 µM (active).
